The whole screen tested about 5,500 compounds, of which about 2,000 (36%) were called active. Inconclusive results (about 18%) are left out. No stated cut-off is given here; in the data, active means normalized growth mostly below about 0.91 (no sharp cut-off); inconclusive means no clear call, values can overlap the other calls; inactive means mostly above about 0.92. Some of the results follow.
Assay: chemical genetic growth profiling, strain panel (AID 1159580);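 further: tested at 20 µM; growth read once vehicle control cultures reached saturation at 30 °C; 1 = growth at the plate median or of vehicle wells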
Conditions: S. cerevisiae deletion strains, growth OD

Measured: normalized growth

CN(C)[C@@H]1C(=O)C(C(=O)NCN2CCCC2)=C(O)[C@@]2(O)C(=O)C3=C(O)c4c(O)cccc4[C@@](C)(O)[C@H]3C[C@@H]12
inactive: locus YAL021C, strain ccr4, stronger effect = lower value 0.935 | locus YAL026C, strain drs2, stronger effect = lower value 0.976 | locus YAL030W, strain snc1, stronger effect = lower value 0.994 | locus YBL061C, strain skt5, stronger effect = lower value 0.999 | locus YBR009C, strain hhf1, stronger effect = lower value 0.965 | locus YBR023C, strain chs3, stronger effect = lower value 0.992 | locus YBR171W, strain sec66, stronger effect = lower value 1.02 | locus YBR231C, strain swc5, stronger effect = lower value 0.974 | locus YBR279W, strain paf1, stronger effect = lower value 1 | locus YCL011C, strain gbp2, stronger effect = lower value 0.94 | locus YCL016C, strain dcc1, stronger effect = lower value 0.997 | locus YCL061C, strain MRC1, stronger effect = lower value 0.997 | locus YCL069W, strain vba3, stronger effect = lower value 1.02 | locus YCR088W, strain abp1, stronger effect = lower value 1.01 | locus YDL005C, strain med2, stronger effect = lower value 1.04 | locus YDL040C, strain nat1, stronger effect = lower value 1.02 | locus YDR001C, strain nth1, stronger effect = lower value 1.01 | locus YDR069C, strain doa4, stronger effect = lower value 0.942 | locus YDR137W, strain rgp1, stronger effect = lower value 0.922 | locus YDR159W, strain sac3, stronger effect = lower value 1.04 | locus YDR195W, strain ref2 1.11 | locus YDR297W, strain sur2, stronger effect = lower value 0.985 | locus YDR334W, strain swr1, stronger effect = lower value 0.994 | locus YDR335W, strain msn5, stronger effect = lower value 1 | locus YDR392W, strain spt3, stronger effect = lower value 0.908 | locus YEL037C, strain rad23, stronger effect = lower value 1 | locus YEL061C, strain CIN8 (second series), stronger effect = lower value 1.01 | locus YER015W, strain faa2, stronger effect = lower value 0.99 | locus YER016W, strain bim1, stronger effect = lower value 1.02 | locus YER111C, strain swi4, stronger effect = lower value 1.01 | locus YER155C, strain BEM2 (second series), stronger effect = lower value 0.926 | locus YFR010W, strain ubp6, stronger effect = lower value 0.985 | locus YGL167C, strain pmr1, stronger effect = lower value 1 | locus YGL173C, strain kem1, stronger effect = lower value 1.01 | locus YGL227W, strain vid30, stronger effect = lower value 1.03 | locus YGL240W, strain doc1, stronger effect = lower value 0.987 | locus YGL253W, strain hxk2, stronger effect = lower value 1.01 | locus YHR013C, strain ard1, stronger effect = lower value 1 | locus YHR027C, strain rpn1, stronger effect = lower value 0.995 | locus YHR030C, strain SLT2, stronger effect = lower value 1.03 | locus YHR079C, strain IRE1, stronger effect = lower value 1.01 | locus YHR142W, strain chs7, stronger effect = lower value 1 | locus YJL092W, strain hpr5, stronger effect = lower value 1.01 | locus YJL095W, strain BCK1 (second series), stronger effect = lower value 0.994 | locus YJL095W, strain BCK1, stronger effect = lower value 0.992 | locus YJL115W, strain asf1, stronger effect = lower value 1.01 | locus YJL129C, strain trk1, stronger effect = lower value 1.03 | locus YJL154C, strain vps35, stronger effect = lower value 1.02 | locus YJL164C, strain tpk1, stronger effect = lower value 0.937 | locus YJL166W, strain qcr8, stronger effect = lower value 0.944 | locus YJL187C, strain SWE1, stronger effect = lower value 0.994 | locus YJR066W, strain TOR1, stronger effect = lower value 0.965 | locus YKL160W, strain elf1, stronger effect = lower value 1 | locus YKR026C, strain gcn3, stronger effect = lower value 1 | locus YKR091W, strain srl3, stronger effect = lower value 1.02 | locus YLL001W, strain dnm1, stronger effect = lower value 1.02 | locus YLL026W, stronger effect = lower value 1 | locus YLL041C, strain sdh2, stronger effect = lower value 1.01 | locus YLR027C, strain aat2, stronger effect = lower value 0.984 | locus YLR113W, strain HOG1, stronger effect = lower value 0.959 | locus YLR258W, strain gsy2, stronger effect = lower value 0.967 | locus YLR262C, strain YPT6 (second series), stronger effect = lower value 0.945 | locus YLR320W, strain mms22, stronger effect = lower value 0.97 | locus YLR342W, strain FKS1, stronger effect = lower value 1 | locus YLR370C, strain arc18, stronger effect = lower value 1 | locus YLR384C, strain iki3, stronger effect = lower value 1.01 | locus YML120C, strain ndi1, stronger effect = lower value 0.936 | locus YMR125W, strain sto1, stronger effect = lower value 1.03 | locus YMR129W, stronger effect = lower value 1.01 | locus YMR205C, strain PFK2, stronger effect = lower value 1.01 | locus YMR231W, strain pep5, stronger effect = lower value 1.01 | locus YNL071W, strain lat1, stronger effect = lower value 0.942 | locus YNL183C, strain NPR1, stronger effect = lower value 0.946 | locus YNL209W, strain ssb2, stronger effect = lower value 0.993 | locus YNL322C, strain KRE1 (second series), stronger effect = lower value 1 | locus YNR049C, strain mso1, stronger effect = lower value 1.01 | locus YOR070C, strain gyp1, stronger effect = lower value 1 | locus YOR080W, strain dia2, stronger effect = lower value 1.01 | locus YOR083W, strain WHI5, stronger effect = lower value 0.978 | locus YOR231W, strain MKK1, stronger effect = lower value 1.03 | locus YOR265W, strain rbl2, stronger effect = lower value 1 | locus YOR270C, strain vph1, stronger effect = lower value 0.977 | locus YOR290C, strain snf2, stronger effect = lower value 0.991 | locus YPL051W, strain arl3, stronger effect = lower value 0.949 | locus YPL078C, strain atp4, stronger effect = lower value 1 | locus YPL106C, strain sse1, stronger effect = lower value 0.95 | locus YPL240C, strain hsp82, stronger effect = lower value 1.02 | locus YPL256C, strain CLN2, stronger effect = lower value 1.01
active: locus YEL003W, strain gim4, stronger effect = lower value 0.732 | locus YLR221C, strain rsa3, stronger effect = lower value 0.907 | locus YLR357W, strain rsc2, stronger effect = lower value 0.787 | locus YMR058W, strain fet3, stronger effect = lower value 0.879 | locus YNL248C, strain rpa49, stronger effect = lower value 0.796 | locus YOR001W, strain rrp6, stronger effect = lower value 0.89 | locus YOR106W, strain vam3, stronger effect = lower value 0.849
